Assay results as given in PubChem BioAssay AID504725 (Broad Institute, 2011).
Entries with a potency or affinity are not part of this list. Calls of active or inactive are those of the source. The rule behind the calls is not given here.

Each molecule was assayed against KSHV LANA C-terminal domain (residues 932-1162) binding to LBS DNA (UniProt O40947) (assay: inhibitors of C-LANA binding to LBS DNA, dose response, biochemical, fluorescence polarization, cherry-picked samples (AID 504725)). Conditions: MBP-C-LANA / FAM-LBS DNA fluorescence polarization, percent change from plate compound-well median; series mostly up to 35 µM.

outcome, inactive:
CC(C)=C1C2C=CC1C(C(=O)Nc1cc(C)ccc1C)C2C(=O)O (stereo not drawn), O=C1CCCC2=C1C(c1ccc(O)c(O)c1)Nc1ccc3ncccc3c12 (stereo not drawn), Cc1ccc(C(=O)c2coc3ccc(O)c(Cl)c23)cc1, Cc1cccc(-c2nsc(SCC(=O)Nc3nccs3)n2)c1, Cc1cccnc1NC1(C(F)(F)F)N=C2SCCN2C1=O (stereo not drawn), Cc1cc2nc(SCCN3CCOCC3)[nH]c2cc1C, COc1ccc(N(CC(=O)NCc2ccc3c(c2)OCO3)C(=O)c2csnn2)cc1, CCOc1ccc(C(C)NC(=O)c2ccccc2OCc2c(C)noc2C)cc1OCC (stereo not drawn), CC(C)Cc1nc(SCC(=O)Nc2nnc(CC(C)C)s2)n[nH]1, N=c1ccn(Cc2ccc(Cl)cc2)cc1, Cc1cccc(N(Cc2ccccc2)C(=O)C2CCN(C(=O)c3ccccc3C)CC2)c1, O=C(N/N=C/c1ccc(N2CCOCC2)cc1)c1ccccn1, COc1ccc(/C=N/NC(=O)c2ccc3nc[nH]c3c2)c(OC)c1, Nc1ccc2c(O)cc(S(=O)(=O)O)cc2c1, Cc1ccc2c(c1)nnn2C1CCN(C(=O)c2cccs2)CC1, COc1ccc(OC)c(NC(=O)c2nnn(Cc3ccc(Br)cc3F)c2N)c1, COc1ccc(Br)cc1CNC(=O)CCCc1cn(C)c2ccccc12, Cc1ccc(NC(=O)CN(C)C(=O)c2nn(C)c(=O)c3ccccc23)cc1, Cc1nn(CC(=O)c2ccc(Br)s2)c(C)c1[N+](=O)[O-], CCCc1nc(NCc2ccccn2)c2nnn(Cc3ccccc3F)c2n1, O=C(/C=C\c1ccccc1)Oc1cccc2cccnc12, CC(=O)N/C(=C/c1ccc(OS(=O)(=O)c2ccc(C)cc2)cc1)C(=O)Nc1ccc(C(=O)O)cc1, O=S(=O)(NCc1cccnc1)c1ccc(Cl)s1, CC(C(=O)Nc1ccccc1)N1C(=O)c2ccccc2C1=O (stereo not drawn), COc1ccccc1C(=O)NCC(=O)OCC(=O)N(CC(C)C)c1c(N)n(Cc2ccccc2)c(=O)[nH]c1=O, CCn1c(=O)c(C(=O)NCCN2CCCCC2)c(O)c2ccccc21, Cc1ccc(NS(=O)(=O)c2ccc(C(=O)NCCCN3CCCC3=O)cc2)cc1, CCCOc1ccc(C=Nc2ccc(OC)c(S(=O)(=O)N3CCOCC3)c2)c(O)c1, COC(=O)c1cccc(COC(=O)c2ccccc2NC(=O)c2ccco2)c1, Fc1ccc(-c2cc(C(F)(F)F)nc(-n3cc(Cl)cn3)n2)cc1, CCOc1ccccc1N1CCN(C(=O)c2ccc3nc(N)sc3c2)CC1, O=C(COC(=O)c1ccc([N+](=O)[O-])o1)NCCCc1ccccc1, CCOC(=O)C1=C(COC(=O)c2ccc([N+](=O)[O-])s2)NC(=O)NC1C (stereo not drawn), CS(=O)(=O)c1cccc(C(=O)Oc2ccccc2)c1, O=C(NCCN1CCN(C(=O)c2cccs2)CC1)c1cccs1, CC1Cc2ccccc2N1C(=O)CCS(=O)(=O)c1cccs1 (stereo not drawn), COc1cccc2[nH]c(C(=O)NC(C)c3ccccc3)cc12 (stereo not drawn), Cc1cc2c(N)cccc2nn1
